The target in assay [1] is Nuclear receptor subfamily 1 group I member 3 (Homo sapiens) (UniProt Q14994). Nature of the assay: Primary qHTS for antagonist of constitutive androstane receptor (CAR) against the NCATS DSHEA and TCM libraries (AID 1794836).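 For activity change, negative = inhibition: HepG2 cells stably expressing hCAR with CYP2B6 luciferase reporter stimulated by CITCO; series mostly up to about 40 µM.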 Note: potency is the fitted concentration of half-maximal effect. The method in brief: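 Antagonist mode: CAR reporter luminescence (ONE-Glo) in HepG2-CYP2B6-hCAR cells stimulated with 48 uM CITCO (final) over 24 h at 37 C, compounds titrated; viability read first by CellTiter-Fluor fluorescence.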

Assay [2] can be described thus: KB-8-5-11 P-gp reporter qHTS against the NCATS DSHEA and TCM libraries (AID 1919977). Note: 0% is about no effect. In short, it runs like this: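 P-gp-overexpressing KB-8-5-11 cells were screened in colchicine-free medium at 500 cells/well, as a titration series. Cells were exposed for 72 h at 37C. Viability was read by CellTiter-Glo luminescence after 30 min at room temperature.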
On the technique in general: qHTS replaces the single test concentration by a dilution series.

Assay [3] can be described thus: Viability counterscreen for antagonist of constitutive androstane receptor (CAR) against the NCATS DSHEA and TCM libraries (AID 1794837).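 Note: compound exposure lasted 24 h before viability reading; 0% is about no effect.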 In short, it runs like this: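 HepG2-CYP2B6-hCAR cells, 2,500/well, were exposed 24 hr at 37C to substances together with 48 uM CITCO (final). Viability was read as CellTiter-Fluor fluorescence (Ex/Em 405/540 nm) after 1 hr.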
(In general: The purpose of a counterscreen is to sort out artefacts and off-target activity.)

Assay [4] can be described thus: Viability counterscreen for agonist of constitutive androstane receptor (CAR) against the NCATS DSHEA and TCM libraries (AID 1794838).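 Note: HepG2 cells with CYP2B6 reporter and hCAR plus 0.75 µM PK11195 antagonist; 0% is about no effect.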 In short, it runs like this:
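HepG2-CYP2B6-hCAR cells (2,500/well) treated 24 h at 37C with compounds plus 0.75 uM PK11195; viability read by CellTiter-Fluor fluorescence, Ex/Em 405/540 nm.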

Assay [5] in a line: HepG2 viability counterscreen (readout 2: ATP content) against the NCATS DSHEA and TCM libraries (AID 1794840). Note: 0% is about no effect. The method in brief: (§1)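 HepG2 cells, 1,000/well, attached ~4 h, then exposed ~24 h at 37C to substances. Protease activity read by fluorescence of 25 uM GF-AFC (Ex/Em 380/510 nm) after 30 min; ATP then by CellTiter-Glo luminescence.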
The nature of assay [6]: HepG2 viability counterscreen (readout 1: protease activity) against the NCATS DSHEA and TCM libraries (AID 1794841).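 Note: cells exposed to compounds for about 24 h before the protease read; 0% is about no effect.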 The method in brief: as §1
For assay [7], the target named is Cytochrome P450 3A4 (Homo sapiens) (UniProt P08684). Nature of the assay: qHTS for inhibitors of CYP3A4 against the NCATS DSHEA and TCM libraries (AID 1919971).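 For activity change, negative = inhibition: % is set by controls: 0 for no effect and ±100 for the full control effect; inhibition lowers luminescence from luciferin made by CYP3A4.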 Note: potency is the fitted concentration of half-maximal effect. In short, it runs like this: (§2)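 Light output from converted D-luciferin reports remaining CYP activity. Compounds preincubate with enzyme and substrate for 15 min; NADPH regeneration (1x final) runs the reaction for 30-45 min.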

Assay [8] concerns the target Cytochrome P450 2D6 (Homo sapiens) (UniProt P10635). Briefly: qHTS for inhibitors of CYP2D6 against the NCATS DSHEA and TCM libraries (AID 1919972). Note: % is set by controls: 0 for no effect and ±100 for the full control effect. The method in brief:
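Steps: enzyme plus luciferin substrate dispensed; test substances pinned; 15 min RT; 1x NADPH regenerating solution added, 30–45 min RT protected from light; detection reagent, 30 min RT; luminescence measured. Minus-enzyme wells as background.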

Assay [9] concerns the target Cytochrome P450 2C9 (Homo sapiens) (UniProt P11712). Briefly: qHTS for inhibitors of CYP2C9 against the NCATS DSHEA and TCM libraries (AID 1919973).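 For activity change, negative = inhibition: luminogenic pro-luciferin CYP2C9 substrate turned into luciferin with NADPH regeneration; series mostly up to about 34 µM; % is set by controls: 0 for no effect and ±100 for the full control effect.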 Note: potency is the fitted concentration of half-maximal effect. The method in brief: as §2
The nature of assay [10]: KB-3-1 P-gp reporter qHTS against the NCATS DSHEA and TCM libraries (AID 1919975). Note: 0% is about no effect. The method in brief:
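Parental KB-3-1 cells, 500 cells/well, in DMEM with 10% FBS, exposed 72 h at 37 C to compounds in concentration-response. Viability read by CellTiter-Glo luminescence after 30 min at room temperature.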

The target in assay [11] is Cytochrome P450 1A2 (Homo sapiens) (UniProt P05177). Nature of the assay: qHTS for inhibitors of CYPIA2 against the NCATS DSHEA and TCM libraries (AID 1919976).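 For activity change, negative = inhibition: light from luciferin formed by CYP1A2 from a pro-luciferin substrate; series mostly up to about 37 µM; % is set by controls: 0 for no effect and ±100 for the full control effect.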 Note: potency is the fitted concentration of half-maximal effect. The method in brief:
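In this quantitative HTS, inhibition of recombinant human CYP1A2 was measured as loss of luciferin-derived luminescence. Turnover ran 30-45 min at RT after NADPH regeneration solution was added.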

Assay [12] in a line: qHTS Counterscreen for compound interference against the NCATS DSHEA and TCM libraries (AID 1919978).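 Note: compounds preincubated with 1 µM D-luciferin or buffer before detection reagent; % of control where 0% means no effect.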 Conditions: firefly luciferase detection reagent interference, luminescence. In short, it runs like this:
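Firefly luciferase detection reagent was added after compounds (19.5 nM–39.8 uM final) had been incubated 15 min at room temperature with 1 uM D-luciferin or with 100 mM phosphate buffer alone. Luminescence was read after 30 min at room temperature.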

A short description of assay [13]: Dual reporter qHTS for agonist of Pregnane X Receptor (hPXR) against the NCATS DSHEA and TCM libraries: Fluorescence readout (AID 1920058). Note: 0% is about no effect. The method in brief:
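Measures viability of the PXR reporter HepG2 line by protease-substrate fluorescence (405/540 nm), taken 1 h after CellTiter-Fluor addition. Substances are tested as concentration series over a ~24 h exposure, with rifampicin as agonist control.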

Assay [14] has as its target Nuclear receptor subfamily 1 group I member 2 (Homo sapiens) (UniProt O75469). Briefly: Dual reporter qHTS for agonist of Pregnane X Receptor (hPXR) against the NCATS DSHEA and TCM libraries: Luminescence readout (AID 1920059). Note: 0% is about no effect. In short, it runs like this:
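Luminescent PXR reporter read (ONE-Glo) after a CellTiter-Fluor viability read, following 24 h, 37C treatment of HepG2 cells stably carrying hPXR-Luc.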

The nature of assay [15]: Dual reporter qHTS for antagonist of Pregnane X Receptor (hPXR) against the NCATS DSHEA and TCM libraries: Fluorescence Readout (AID 1920061). Note: 0% is about no effect. In short, it runs like this:
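Antagonist mode: rifampicin 2 uM final co-added with compounds to hPXR-LucHepG2 cells for 24 h at 37C. Viability by CellTiter-Fluor, Ex/Em 405/540 nm, 1 h; reporter by ONE-Glo luminescence.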

Assay [16] concerns the target Cytochrome P450 2C19 (Homo sapiens) (UniProt P33261). Briefly: qHTS for inhibitors of CYP2C19 against the NCATS DSHEA and TCM libraries (AID 1919974).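 Note: luminescence from luciferin released by CYP2C19 oxidation of a pro-luciferin substrate; % is set by controls: 0 for no effect and ±100 for the full control effect.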 In short, it runs like this:
as §2

Inconclusive results are not listed. The source made the active and inactive calls. Calls come from the whole dose curve; as a rule, active = well fitted curve in the direction sought with a large enough effect; inconclusive = small, poorly fitted or top-dose-only effect, or another doubt; inactive = no such curve, though single readings can be large; an effect the other way counts as inactive or inconclusive.

Sequence of Cytochrome P450 2C9 (Homo sapiens) (P11712 whole entry, looked up): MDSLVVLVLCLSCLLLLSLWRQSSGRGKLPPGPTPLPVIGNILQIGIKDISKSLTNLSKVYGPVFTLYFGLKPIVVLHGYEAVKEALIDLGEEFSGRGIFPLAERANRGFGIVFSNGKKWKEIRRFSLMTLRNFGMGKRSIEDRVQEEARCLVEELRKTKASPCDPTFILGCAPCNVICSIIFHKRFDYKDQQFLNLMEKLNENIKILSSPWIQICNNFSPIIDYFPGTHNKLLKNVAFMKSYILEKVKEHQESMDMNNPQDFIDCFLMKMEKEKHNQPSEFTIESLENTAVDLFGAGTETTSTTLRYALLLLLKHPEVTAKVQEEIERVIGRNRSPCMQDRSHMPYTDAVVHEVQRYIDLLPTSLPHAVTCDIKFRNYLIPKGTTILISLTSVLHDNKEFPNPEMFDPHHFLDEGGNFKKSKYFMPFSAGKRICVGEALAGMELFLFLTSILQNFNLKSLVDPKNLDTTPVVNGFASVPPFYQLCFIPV
Sequence of Cytochrome P450 1A2 (Homo sapiens) (P05177 whole entry, looked up): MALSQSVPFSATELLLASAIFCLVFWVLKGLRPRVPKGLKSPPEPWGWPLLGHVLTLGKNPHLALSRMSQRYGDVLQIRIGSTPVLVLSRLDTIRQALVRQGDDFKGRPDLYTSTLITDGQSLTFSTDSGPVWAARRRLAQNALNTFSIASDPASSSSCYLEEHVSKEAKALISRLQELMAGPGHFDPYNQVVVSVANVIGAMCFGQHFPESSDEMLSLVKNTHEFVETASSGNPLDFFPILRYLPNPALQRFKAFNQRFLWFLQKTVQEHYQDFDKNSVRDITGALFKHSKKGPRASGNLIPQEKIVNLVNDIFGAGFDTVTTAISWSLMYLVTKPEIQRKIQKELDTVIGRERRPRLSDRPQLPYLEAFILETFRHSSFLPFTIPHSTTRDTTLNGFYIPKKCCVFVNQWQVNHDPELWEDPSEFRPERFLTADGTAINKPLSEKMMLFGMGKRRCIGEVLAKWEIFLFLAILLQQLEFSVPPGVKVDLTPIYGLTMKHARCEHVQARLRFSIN
Sequence of Cytochrome P450 3A4 (Homo sapiens) (P08684 whole entry, looked up): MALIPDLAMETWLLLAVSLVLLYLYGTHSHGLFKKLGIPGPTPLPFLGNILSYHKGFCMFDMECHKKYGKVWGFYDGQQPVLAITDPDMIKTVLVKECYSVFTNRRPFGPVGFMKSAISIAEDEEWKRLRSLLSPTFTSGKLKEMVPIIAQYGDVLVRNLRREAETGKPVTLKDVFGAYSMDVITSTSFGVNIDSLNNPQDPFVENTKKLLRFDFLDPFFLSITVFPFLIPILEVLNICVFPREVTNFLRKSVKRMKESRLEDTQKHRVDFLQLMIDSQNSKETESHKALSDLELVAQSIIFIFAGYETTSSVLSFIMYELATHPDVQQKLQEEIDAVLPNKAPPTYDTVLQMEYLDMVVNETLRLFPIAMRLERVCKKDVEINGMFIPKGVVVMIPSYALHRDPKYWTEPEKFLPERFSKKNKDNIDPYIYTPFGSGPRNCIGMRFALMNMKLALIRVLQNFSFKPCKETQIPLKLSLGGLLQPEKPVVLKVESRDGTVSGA
Sequence of Nuclear receptor subfamily 1 group I member 3 (Homo sapiens) (Q14994 whole entry, looked up): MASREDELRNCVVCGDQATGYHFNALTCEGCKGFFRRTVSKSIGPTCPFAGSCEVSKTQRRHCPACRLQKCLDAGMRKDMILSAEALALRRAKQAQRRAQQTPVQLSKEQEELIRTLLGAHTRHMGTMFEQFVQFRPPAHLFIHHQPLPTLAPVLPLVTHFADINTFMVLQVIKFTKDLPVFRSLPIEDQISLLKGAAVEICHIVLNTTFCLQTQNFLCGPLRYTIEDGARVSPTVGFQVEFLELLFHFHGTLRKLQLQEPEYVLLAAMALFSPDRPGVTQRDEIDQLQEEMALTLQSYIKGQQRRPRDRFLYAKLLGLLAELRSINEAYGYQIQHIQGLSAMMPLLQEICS
Sequence of Cytochrome P450 2D6 (Homo sapiens) (P10635 whole entry, looked up): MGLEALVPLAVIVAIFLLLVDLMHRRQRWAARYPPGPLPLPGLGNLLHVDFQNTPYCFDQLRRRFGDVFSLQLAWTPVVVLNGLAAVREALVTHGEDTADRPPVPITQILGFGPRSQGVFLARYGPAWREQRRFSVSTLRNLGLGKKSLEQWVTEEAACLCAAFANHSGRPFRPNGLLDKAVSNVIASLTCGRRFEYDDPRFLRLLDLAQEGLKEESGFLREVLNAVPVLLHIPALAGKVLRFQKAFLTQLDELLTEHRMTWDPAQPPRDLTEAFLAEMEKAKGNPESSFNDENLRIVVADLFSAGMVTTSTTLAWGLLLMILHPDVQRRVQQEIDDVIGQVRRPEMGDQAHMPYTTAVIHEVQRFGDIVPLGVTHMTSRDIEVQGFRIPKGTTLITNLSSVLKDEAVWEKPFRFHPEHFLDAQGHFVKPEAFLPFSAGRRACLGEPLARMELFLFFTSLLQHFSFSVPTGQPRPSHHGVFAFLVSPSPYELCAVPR
Sequence of Cytochrome P450 2C19 (Homo sapiens) (P33261 whole entry, looked up): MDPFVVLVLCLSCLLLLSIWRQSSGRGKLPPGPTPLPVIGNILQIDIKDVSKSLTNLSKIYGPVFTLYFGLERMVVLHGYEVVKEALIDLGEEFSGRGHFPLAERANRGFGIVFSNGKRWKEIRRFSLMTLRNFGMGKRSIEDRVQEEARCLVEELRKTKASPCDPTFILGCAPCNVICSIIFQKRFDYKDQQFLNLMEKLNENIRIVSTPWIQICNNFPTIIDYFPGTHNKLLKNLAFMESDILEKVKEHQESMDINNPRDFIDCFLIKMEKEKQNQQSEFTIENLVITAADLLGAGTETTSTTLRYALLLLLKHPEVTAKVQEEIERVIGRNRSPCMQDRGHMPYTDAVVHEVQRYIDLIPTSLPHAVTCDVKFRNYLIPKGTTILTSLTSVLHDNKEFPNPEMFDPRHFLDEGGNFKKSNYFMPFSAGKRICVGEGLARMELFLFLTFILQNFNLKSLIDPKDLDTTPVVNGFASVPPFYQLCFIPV
Sequence of Nuclear receptor subfamily 1 group I member 2 (Homo sapiens) (O75469 whole entry, looked up): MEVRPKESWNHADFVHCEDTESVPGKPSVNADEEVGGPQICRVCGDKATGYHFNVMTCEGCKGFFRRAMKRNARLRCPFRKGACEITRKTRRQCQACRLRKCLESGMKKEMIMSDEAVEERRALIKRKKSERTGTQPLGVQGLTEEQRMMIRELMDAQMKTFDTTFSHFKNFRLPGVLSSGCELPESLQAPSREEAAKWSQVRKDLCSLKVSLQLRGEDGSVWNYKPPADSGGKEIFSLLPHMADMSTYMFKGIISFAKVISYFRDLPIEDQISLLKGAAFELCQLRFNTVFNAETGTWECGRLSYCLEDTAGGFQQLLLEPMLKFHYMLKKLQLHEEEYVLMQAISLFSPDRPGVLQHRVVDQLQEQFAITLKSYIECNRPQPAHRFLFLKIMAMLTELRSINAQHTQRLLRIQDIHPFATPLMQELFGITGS

As for `Oc1cc(O)c2c(c1)O[C@@H](c1cc(O)c(O)c(O)c1)[C@H](O)C2`, the Potency entry in assay [1] and in assay [2] was “inactive” in each case.
With `O=C(/C=C/c1ccc(O)c(O)c1)O[C@@H]1CC(O)(C(=O)O)C[C@@H](OC(=O)/C=C/c2ccc(O)c(O)c2)C1O` (stereo partly drawn), the Potency result in [1] and in assay [2] was “inactive” in each case.
For `CCCCCCCCCCCCCCCCCCCC(=O)O`, the Potency result in [1], in [7], in [8] and in [14] was “inactive” throughout. Moreover, the molecule was called inactive in [3], in assay [4], in assay [5], in assay [6], in [10] and in [13]. Moreover, the molecule was called inactive in [15]. Further, the Potency in assay [9] was 15.8 µM (active); in assay [11], 22.4 µM (active). The max response in assay [12] is 0.104% (inactive).
Regarding `C[C@@H]1CC[C@]2(C)CC[C@]3(C)C(=CC(=O)C4[C@@]5(C)CC[C@@H](O)[C@](C)(C(=O)O)C5CC[C@]43C)C2[C@H]1C` (stereo partly drawn), the Potency entry in assay [1] and in assay [2] was “inactive” in each case.
Regarding `C=C[C@](C)(O)CCC=C(C)C`, the Potency entry in assay [1] and in [2] was “inactive” throughout.
In the case of `Cc1ccc(C(C)C)cc1`, the Potency entry in [1] and in [2] was “inactive” in each case.
As to `O=c1ccc2ccc(O)cc2o1`, the Potency result in [1] and in [2] was “inactive” each time.
Consider `COC1=C(OC)C(=O)C(C/C=C(\C)CC/C=C(\C)CC/C=C(\C)CC/C=C(\C)CC/C=C(\C)CC/C=C(\C)CC/C=C(\C)CC/C=C(\C)CC/C=C(\C)CCC=C(C)C)=C(C)C1=O`, for which the Potency result in [1] and in assay [2] was “inactive” each time.
For the molecule `CCCCCCCC/C=C\CCCCCCCCCCCCCC(=O)O`, the Potency entry in assay [1] and in assay [2] was “inactive” throughout.
On to `CC(=O)O[C@H]1[C@H](O[C@H]2CC[C@]34C[C@]35CC[C@]3(C)[C@@H]([C@@]6(C)CC[C@@H](C(C)(C)O)O6)[C@@H](O)C[C@@]3(C)[C@@H]5C[C@H](O[C@@H]3O[C@H](CO)[C@@H](O)[C@H](O)[C@H]3O)[C@H]4C2(C)C)OC[C@@H](O)[C@@H]1O`, for which the Potency result in [1] was “inactive”.
`COC1=C[C@@]23CCN(C)[C@H](Cc4ccc(OC)c(O)c42)C3=CC1=O`: the Potency result in [1], in assay [7], in [9], in assay [16], in [11] and in [2] was “inactive” throughout. Also, the molecule was classed as inactive in assay [3], in assay [4], in [5], in assay [6], in [10] and in assay [13]. Besides, the molecule was classed as inactive in [15]. For the same molecule, in [12], the max response was -3.14% (inactive).
Regarding `CC(C)=CCC[C@](C)(O[C@@H]1O[C@H](CO[C@@H]2O[C@H](CO)[C@@H](O)[C@H](O)[C@H]2O)[C@@H](O)[C@H](O)[C@H]1O)C1CC[C@]2(C)[C@@H]1[C@H](O)CC1[C@@]3(C)CC[C@H](O[C@@H]4O[C@H](CO)[C@@H](O)[C@H](O)[C@H]4O[C@@H]4O[C@H](CO)[C@@H](O)[C@H](O)[C@H]4O)C(C)(C)[C@@H]3CC[C@]12C` (stereo partly drawn), the activity change, negative = inhibition in [1] is -31.6% [at 8.32 µM] (inactive); in assay [2], 14.6% [at 5.42 µM] (inactive).
On to `O=c1cc(-c2ccc(O)cc2)oc2cc(O[C@H]3OC(CO)C(O)C(O)C3O)cc(O)c12` (stereo partly drawn), for which the Potency entry in [1] and in assay [2] was “inactive” each time.
Take `COC(=O)C1=CO[C@@H](C)[C@H]2CN3CCc4c([nH]c5ccccc45)[C@@H]3C[C@H]12`: the Potency result in assay [1] and in [2] was “inactive” throughout.
With `O=C(O)[C@H]1O[C@@H](Oc2c(-c3ccc(O)c(O)c3)oc3cc(O)cc(O)c3c2=O)[C@H](O)[C@@H](O)[C@@H]1O`, the Potency entry in [1] and in [2] was “inactive” throughout.
Consider `COc1ccc(-c2coc3cc(O[C@@H]4O[C@H](CO)[C@@H](O)[C@H](O)[C@H]4O)ccc3c2=O)cc1`, for which the Potency result in assay [1] is “inactive”.
Take `C=C[C@H]1CN2CC[C@@]3(C(=O)Nc4ccccc43)[C@@H]2C[C@@H]1/C(=C\OC)C(=O)OC`: the Potency in assay [1] is 3.98 µM (active); in assay [7] it was 12.6 µM (active). The outcome in [3], in assay [4], in assay [5], in [6], in [10] and in assay [13] was inactive. Further, in assay [15], the call was inactive. The Potency result in [8], in assay [9] and in assay [11] was “inactive” each time. Further, the max response in assay [12] is -1.45% (inactive).
For the molecule `O=C(/C=C/c1ccc(O)c(O)c1)OC1[C@H](O)CC(O)(C(=O)O)C[C@@H]1O` (stereo partly drawn), the Potency result in assay [1] and in assay [2] was “inactive” in each case.
In the case of `O=C(O)CC(O)(C(=O)O)C(O)C(=O)O` (stereo not drawn), the Potency entry in assay [1] and in assay [2] was “inactive” throughout.
Consider `C=C1CC/C=C(/C)CC[C@@H]2[C@@H]1CC2(C)C`, for which the Potency entry in [1] and in assay [2] was “inactive” in each case.

The record behind these values is PubChem BioAssay (NCATS).
